Assays:
Assay in all cases: log2 ratio of Biotin-Ahx-Ub-VS probe labelling (fragment/DMSO); higher = less target engagement (more negative = stronger competition), active = hit call of the paper (q ≤ 0.05, log2 ratio ≤ -1)
Conditions in all cases: compound concentration: 200 uM; treatment time: 3 h
[1] = target: USP34 (UniProt Q70CQ2)
Summary of the method: (§1)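 The table lists average log2 ratios of fragment over vehicle, from an unpaired t-test on global-median-normalised Spectronaut label-free quantities. Proteins with ≥2 unique peptides were used. Samples were HEK293T lysate (495 µg) treated in triplicate with fragment at 200 µM or vehicle for 3 h, then with Biotin-Ahx-Ub-VS (0.5 µM final) for 1 h, with labelled DUBs NeutrAvidin-enriched and run by diaPASEF LC-MS/MS.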

[2] = target: T1, USP36 (UniProt Q9P275)
T1 sequence (whole entry): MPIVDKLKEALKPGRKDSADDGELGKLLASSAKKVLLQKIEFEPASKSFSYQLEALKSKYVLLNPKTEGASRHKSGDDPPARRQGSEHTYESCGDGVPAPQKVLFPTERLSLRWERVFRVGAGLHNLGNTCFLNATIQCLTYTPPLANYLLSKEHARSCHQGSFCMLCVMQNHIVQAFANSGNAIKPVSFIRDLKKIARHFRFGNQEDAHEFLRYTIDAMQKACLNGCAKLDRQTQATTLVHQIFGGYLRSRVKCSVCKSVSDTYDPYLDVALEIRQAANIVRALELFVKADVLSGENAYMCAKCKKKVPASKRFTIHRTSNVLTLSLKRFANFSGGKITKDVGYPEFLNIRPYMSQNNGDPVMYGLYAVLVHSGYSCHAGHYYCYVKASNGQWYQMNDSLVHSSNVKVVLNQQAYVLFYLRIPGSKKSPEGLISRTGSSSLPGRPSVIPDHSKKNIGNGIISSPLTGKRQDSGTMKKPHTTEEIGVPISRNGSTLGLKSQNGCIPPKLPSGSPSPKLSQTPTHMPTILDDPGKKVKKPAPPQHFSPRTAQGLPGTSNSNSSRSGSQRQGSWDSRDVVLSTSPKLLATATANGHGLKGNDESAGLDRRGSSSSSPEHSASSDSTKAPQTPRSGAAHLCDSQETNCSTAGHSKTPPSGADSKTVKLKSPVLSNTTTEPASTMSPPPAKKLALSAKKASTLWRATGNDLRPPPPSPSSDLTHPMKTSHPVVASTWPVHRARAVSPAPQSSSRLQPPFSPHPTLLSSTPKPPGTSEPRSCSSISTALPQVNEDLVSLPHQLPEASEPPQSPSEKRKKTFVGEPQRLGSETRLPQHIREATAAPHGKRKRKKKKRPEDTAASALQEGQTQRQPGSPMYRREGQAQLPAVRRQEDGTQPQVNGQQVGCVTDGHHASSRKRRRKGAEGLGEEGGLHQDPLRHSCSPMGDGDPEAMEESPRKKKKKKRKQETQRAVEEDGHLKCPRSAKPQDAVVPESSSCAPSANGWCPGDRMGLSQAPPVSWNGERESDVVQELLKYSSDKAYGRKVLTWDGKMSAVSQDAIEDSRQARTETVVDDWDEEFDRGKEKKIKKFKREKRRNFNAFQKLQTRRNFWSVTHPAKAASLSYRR
Summary of the method: as §1

[3] = target: T2, USP38 (UniProt Q8NB14)
T2 sequence (whole entry): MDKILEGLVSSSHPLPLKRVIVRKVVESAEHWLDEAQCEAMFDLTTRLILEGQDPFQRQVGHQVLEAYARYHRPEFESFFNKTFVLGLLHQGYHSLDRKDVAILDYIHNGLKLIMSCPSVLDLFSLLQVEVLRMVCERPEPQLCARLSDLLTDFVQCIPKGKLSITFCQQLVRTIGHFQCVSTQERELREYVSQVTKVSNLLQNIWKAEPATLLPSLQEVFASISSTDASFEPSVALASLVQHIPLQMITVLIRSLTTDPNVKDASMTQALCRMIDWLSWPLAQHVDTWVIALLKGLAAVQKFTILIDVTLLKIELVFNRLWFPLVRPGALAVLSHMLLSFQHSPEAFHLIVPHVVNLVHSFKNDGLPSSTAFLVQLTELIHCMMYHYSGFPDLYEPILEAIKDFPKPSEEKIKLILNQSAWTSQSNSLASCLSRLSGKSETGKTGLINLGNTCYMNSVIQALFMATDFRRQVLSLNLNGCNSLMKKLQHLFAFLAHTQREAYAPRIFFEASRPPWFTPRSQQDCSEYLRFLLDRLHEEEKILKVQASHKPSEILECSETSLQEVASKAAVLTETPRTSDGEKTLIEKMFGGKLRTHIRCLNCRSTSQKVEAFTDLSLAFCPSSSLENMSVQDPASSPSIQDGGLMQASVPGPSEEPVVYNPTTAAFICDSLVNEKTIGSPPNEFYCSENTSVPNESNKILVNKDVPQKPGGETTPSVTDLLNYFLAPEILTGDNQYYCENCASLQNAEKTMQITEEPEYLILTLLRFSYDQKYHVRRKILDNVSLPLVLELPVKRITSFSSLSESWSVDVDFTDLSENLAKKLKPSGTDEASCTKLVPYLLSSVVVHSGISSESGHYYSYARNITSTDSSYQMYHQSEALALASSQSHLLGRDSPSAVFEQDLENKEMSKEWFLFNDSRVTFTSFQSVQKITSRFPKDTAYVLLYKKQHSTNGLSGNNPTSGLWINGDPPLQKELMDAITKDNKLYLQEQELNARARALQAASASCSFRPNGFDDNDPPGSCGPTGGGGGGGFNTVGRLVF
Summary of the method: as §1

[4] = target: T3, USP39 (UniProt Q53GS9)
T3 sequence (whole entry): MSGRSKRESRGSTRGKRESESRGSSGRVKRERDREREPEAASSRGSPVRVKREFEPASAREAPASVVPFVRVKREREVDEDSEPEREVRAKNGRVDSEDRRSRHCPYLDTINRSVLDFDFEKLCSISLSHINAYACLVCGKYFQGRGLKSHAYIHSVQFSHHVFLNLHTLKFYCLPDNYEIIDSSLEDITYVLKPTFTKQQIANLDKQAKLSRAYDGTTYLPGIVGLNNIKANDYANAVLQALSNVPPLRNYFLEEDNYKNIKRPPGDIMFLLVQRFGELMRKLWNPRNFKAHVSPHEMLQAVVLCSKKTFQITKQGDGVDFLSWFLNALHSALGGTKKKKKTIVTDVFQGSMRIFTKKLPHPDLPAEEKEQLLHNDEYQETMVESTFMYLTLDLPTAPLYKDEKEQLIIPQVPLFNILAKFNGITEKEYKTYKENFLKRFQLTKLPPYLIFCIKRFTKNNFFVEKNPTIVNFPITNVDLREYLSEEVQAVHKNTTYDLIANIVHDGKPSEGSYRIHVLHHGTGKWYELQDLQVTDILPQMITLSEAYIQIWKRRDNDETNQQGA
Summary of the method: as §1

[5] = target: T4, USP4 (UniProt Q13107)
T4 sequence (whole entry): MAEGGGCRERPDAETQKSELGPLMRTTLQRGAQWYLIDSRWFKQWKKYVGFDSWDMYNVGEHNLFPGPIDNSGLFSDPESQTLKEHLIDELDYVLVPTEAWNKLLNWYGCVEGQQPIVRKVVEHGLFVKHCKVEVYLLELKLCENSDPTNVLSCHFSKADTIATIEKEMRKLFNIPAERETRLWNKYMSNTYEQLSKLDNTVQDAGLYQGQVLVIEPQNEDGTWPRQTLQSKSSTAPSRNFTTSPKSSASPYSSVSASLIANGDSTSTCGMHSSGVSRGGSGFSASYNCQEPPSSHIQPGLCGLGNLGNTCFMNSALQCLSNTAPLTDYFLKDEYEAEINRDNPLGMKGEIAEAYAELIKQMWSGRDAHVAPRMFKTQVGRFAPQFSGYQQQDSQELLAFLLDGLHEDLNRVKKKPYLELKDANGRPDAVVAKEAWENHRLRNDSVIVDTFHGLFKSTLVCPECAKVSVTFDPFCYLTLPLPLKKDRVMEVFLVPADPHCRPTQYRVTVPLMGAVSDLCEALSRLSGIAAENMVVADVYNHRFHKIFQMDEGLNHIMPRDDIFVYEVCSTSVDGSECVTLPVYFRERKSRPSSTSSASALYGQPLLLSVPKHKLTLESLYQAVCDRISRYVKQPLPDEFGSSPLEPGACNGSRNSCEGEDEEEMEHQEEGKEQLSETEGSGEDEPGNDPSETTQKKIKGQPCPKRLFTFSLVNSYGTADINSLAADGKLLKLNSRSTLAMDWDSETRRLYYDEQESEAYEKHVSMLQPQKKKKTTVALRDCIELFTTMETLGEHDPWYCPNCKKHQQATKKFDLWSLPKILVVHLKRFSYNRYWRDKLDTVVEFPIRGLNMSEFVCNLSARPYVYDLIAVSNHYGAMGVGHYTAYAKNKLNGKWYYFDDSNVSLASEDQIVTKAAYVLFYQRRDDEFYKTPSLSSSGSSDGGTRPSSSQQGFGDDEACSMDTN
Summary of the method: as §1

Measured: log2 ratio of Biotin-Ahx-Ub-VS probe labelling

Chain of USP34 (Q70CQ2 whole entry, the tested form may be a part): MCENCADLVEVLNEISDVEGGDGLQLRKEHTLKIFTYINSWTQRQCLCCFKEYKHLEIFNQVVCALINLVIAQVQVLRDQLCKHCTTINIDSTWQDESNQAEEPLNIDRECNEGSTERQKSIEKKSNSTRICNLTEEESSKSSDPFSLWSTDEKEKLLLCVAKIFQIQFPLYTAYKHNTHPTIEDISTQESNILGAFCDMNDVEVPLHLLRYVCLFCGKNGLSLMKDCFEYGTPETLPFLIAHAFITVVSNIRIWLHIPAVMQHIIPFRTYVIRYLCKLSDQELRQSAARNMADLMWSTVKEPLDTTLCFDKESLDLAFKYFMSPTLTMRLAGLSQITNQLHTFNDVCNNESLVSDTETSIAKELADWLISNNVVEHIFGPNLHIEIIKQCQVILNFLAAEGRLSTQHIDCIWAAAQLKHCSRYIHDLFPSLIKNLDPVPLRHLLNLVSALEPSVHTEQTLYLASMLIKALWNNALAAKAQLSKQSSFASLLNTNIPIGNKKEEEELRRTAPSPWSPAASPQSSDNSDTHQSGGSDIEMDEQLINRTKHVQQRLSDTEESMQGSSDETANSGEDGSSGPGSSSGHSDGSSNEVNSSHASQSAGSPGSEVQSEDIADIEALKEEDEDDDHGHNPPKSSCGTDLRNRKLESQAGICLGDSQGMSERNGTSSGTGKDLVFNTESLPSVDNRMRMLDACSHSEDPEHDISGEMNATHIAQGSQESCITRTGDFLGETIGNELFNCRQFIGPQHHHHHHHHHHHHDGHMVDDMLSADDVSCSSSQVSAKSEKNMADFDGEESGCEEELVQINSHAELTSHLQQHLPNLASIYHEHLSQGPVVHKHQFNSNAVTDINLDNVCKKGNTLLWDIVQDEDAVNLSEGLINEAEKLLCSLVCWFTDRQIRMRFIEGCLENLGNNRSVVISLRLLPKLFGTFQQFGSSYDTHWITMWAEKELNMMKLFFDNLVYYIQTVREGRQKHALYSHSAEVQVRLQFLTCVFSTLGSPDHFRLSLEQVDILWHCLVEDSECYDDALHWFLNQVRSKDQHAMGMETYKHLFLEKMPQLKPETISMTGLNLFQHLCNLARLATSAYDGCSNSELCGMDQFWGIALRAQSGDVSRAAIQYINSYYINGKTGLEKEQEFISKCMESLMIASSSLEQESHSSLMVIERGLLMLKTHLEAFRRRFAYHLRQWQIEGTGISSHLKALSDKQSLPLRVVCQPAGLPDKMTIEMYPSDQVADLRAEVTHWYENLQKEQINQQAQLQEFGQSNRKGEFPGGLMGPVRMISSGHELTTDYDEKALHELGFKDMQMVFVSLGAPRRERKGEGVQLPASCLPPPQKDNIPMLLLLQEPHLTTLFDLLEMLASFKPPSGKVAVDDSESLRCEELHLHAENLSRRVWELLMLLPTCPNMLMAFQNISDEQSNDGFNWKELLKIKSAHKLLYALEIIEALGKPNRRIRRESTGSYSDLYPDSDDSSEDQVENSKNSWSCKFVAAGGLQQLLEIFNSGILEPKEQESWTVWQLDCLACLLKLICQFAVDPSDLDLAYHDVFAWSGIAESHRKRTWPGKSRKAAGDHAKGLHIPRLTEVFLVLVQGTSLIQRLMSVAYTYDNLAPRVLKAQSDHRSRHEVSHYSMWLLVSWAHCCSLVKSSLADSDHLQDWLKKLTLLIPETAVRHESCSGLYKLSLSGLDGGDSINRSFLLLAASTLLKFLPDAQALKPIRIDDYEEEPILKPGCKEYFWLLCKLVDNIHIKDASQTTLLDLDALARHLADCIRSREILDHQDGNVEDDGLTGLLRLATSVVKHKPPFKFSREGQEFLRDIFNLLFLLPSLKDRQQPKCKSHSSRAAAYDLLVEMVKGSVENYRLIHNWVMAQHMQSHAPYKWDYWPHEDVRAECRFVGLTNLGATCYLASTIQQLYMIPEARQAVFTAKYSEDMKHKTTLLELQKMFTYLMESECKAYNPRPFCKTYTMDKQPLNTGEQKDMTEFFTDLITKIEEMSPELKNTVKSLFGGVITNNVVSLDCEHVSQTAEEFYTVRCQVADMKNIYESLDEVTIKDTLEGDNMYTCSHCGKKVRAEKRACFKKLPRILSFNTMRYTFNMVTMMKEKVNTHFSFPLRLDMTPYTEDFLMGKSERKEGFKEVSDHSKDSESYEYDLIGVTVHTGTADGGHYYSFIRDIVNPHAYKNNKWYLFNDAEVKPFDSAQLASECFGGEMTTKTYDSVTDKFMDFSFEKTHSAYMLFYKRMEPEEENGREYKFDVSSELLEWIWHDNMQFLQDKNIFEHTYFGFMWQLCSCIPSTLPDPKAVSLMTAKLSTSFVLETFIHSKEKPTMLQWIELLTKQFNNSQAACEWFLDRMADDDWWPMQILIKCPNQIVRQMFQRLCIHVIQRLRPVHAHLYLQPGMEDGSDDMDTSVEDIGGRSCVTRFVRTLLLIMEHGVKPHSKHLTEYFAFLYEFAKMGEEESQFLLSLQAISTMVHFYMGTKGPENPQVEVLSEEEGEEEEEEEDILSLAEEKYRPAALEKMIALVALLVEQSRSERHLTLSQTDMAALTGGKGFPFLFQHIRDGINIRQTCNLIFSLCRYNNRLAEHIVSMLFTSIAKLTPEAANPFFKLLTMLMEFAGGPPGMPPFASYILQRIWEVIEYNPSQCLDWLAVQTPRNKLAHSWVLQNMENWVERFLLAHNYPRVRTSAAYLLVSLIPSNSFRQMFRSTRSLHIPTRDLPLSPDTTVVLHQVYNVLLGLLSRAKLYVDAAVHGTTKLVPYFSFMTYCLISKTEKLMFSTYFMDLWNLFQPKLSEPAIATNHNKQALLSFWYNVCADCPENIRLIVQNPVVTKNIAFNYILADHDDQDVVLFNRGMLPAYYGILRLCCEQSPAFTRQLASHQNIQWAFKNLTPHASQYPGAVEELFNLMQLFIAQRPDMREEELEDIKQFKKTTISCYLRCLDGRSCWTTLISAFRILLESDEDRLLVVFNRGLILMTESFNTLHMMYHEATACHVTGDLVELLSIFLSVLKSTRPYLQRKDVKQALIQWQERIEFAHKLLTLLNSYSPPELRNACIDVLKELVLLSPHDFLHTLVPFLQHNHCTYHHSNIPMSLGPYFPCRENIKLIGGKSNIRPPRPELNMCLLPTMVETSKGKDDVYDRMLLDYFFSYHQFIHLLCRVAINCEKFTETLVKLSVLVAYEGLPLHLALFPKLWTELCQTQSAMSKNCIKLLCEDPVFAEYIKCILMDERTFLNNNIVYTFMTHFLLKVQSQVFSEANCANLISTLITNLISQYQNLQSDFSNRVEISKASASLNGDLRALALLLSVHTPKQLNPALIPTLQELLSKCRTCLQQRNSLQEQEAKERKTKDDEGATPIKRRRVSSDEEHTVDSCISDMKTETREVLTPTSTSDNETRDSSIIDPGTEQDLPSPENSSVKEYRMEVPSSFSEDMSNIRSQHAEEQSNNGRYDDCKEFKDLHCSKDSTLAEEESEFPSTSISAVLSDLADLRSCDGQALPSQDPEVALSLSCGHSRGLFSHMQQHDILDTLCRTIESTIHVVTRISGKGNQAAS

NS(=O)(=O)c1ccc(Cl)c(NC(=O)CCl)c1
inactive: [1] -0.381 | [2] -0.132 | [3] 0.0479 | [4] 0.175 | [5] -0.198

Source: the supplement of paper PMC11732987, “Enantioselective OTUD7B fragment discovery through chemoproteomics screening and high-throughput optimisation” (Communications Chemistry, 2025)
